Test [1] can be described thus: NCI Yeast Anticancer Drug Screen. Data for the rad50 strain (AID 155).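 Note: 0% = growth of vehicle-only cultures of the same strain.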 The settings on record: S. cerevisiae rad50 strain growth inhibition; at 50.0 µM; active compounds read high. Summed up: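 Cells are treated with compound, grown, and their growth is then scored against vehicle-only cultures of the same repair-deficient yeast strain.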
Test [2] is described as follows: NCI Yeast Anticancer Drug Screen. Data for the mec2-1 strain (AID 157). The settings on record: S. cerevisiae mec2-1 strain, at 50.0 µM, active compounds read high. Summed up:
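Cells of the genetically defined mec2-1 yeast strain are incubated with test compound. Inhibition of growth is calculated against vehicle-treated controls.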

A short description of test [3]: NCI Yeast Anticancer Drug Screen. Data for the sgs1 mgt1 strain (AID 161).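 Note: 0% = growth of cultures given vehicle only.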 The settings on record: S. cerevisiae sgs1 mgt1 strain, at 50.0 µM, active compounds read high. Summed up: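 Inhibition of yeast growth, normalised to vehicle-treated controls, is reported for a strain bearing genetic alterations in DNA damage repair.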
Test [4] in a line: NCI Yeast Anticancer Drug Screen. Data for the cln2 rad14 strain (AID 165).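 Note: 0% = growth equal to vehicle treated cultures.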 To be noted: S. cerevisiae cln2 rad14 strain, at 50.0 µM, active compounds read high. Summed up: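 The screen exposed genetically defined yeast (cln2 rad14) to test compounds and scored growth inhibition relative to vehicle-treated controls.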
Test [5] can be described thus: NCI Yeast Anticancer Drug Screen. Data for the bub3 strain (AID 167). To be noted: S. cerevisiae bub3 mutant strain, at 50.0 µM, active compounds read high. Summed up:
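Part of a panel of yeast mutants defective in DNA damage repair or cell cycle regulation. Each strain is grown with compound, and inhibition is calculated relative to solvent-treated cultures.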

A short description of test [6]: NCI Yeast Anticancer Drug Screen. Data for the mlh1 rad18 strain (AID 175). The settings on record: S. cerevisiae mlh1 rad18 strain growth inhibition; at 50.0 µM; active compounds read high. Summed up: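 Compound-treated yeast growth, normalised to vehicle controls. Strain bears defined DNA repair mutations.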

The results in this text go back to PubChem BioAssay (NCI).

The structures appear in SMILES notation. Compounds without any hit were thinned out: in the full panel of roughly 79,000, 15% have a hit. Values without a mark were called inactive. Calls of active or inactive are those of the source. Cut-off read from the data, not from the text of the source: active = growth inhibition above about 70%; inactive = the rest.

Turning to `CCCCCCC1CCCCC1`, the growth inhibition is -35% in test [1]; -41.7% in test [2]; -29% in test [3]; 19.9% in test [4]; -28.8% in test [5]; -20% in test [6].
For `CC(C)(C(=O)O)c1ccccc1C(=O)c1ccccc1`, the growth inhibition in test [1] was -10.7%; in test [2], 12.1%; in test [3] it was 0.15%; in test [4], 49.3%; in test [5], -0.75%; in test [6], 14.3%.
In the case of `O=C(O)c1ccc(O)cc1O`, the growth inhibition in test [1] is 12.8%; in test [2], 18.6%; in test [3], -25.2%; in test [4], -29.4%; in test [5], -4.65%; in test [6], -2.5%.
Consider `NNC(=O)CCCO`, for which the growth inhibition in test [1] was -33.9%; in test [2], -24%; in test [3], -7.5%; in test [4], -8%; in test [5] it was 0.4%; in test [6], 8.25%.
Turning to `CCOC(=O)c1cc2c(oc1=O)-c1cc(C)ccc1OC2C` (stereo unspecified), the growth inhibition in test [1] was -9.45%; in test [2], -14.8%; in test [3], 8.75%; in test [4], -40.6%; in test [5] it was -38.4%; in test [6] it was 11.1%.
Turning to `CCOC(=O)c1cc(C=O)nc2c(Cl)cc(Cl)cc12`, the growth inhibition in test [1] was 18.7%; in test [2] it was 6.25%; in test [3], 22.4%; in test [4], 5.9%; in test [5], 3.8%; in test [6], 17.6%.
Take `COC(=O)CCN(CCC(=O)OC)C1CC1`: the growth inhibition in test [1] was -23.4%; in test [2] it was -14.3%; in test [3], -13.4%; in test [4] it was 19.6%; in test [5], 3.75%; in test [6] it was -20.4%.
Take `S=C(Nc1ccc2ccccc2c1)Nc1ccc2ccccc2c1`: the growth inhibition in test [1] was 22%; in test [2], 10.9%; in test [3], 14.4%; in test [4] it was -30.6%; in test [5], 5.4%; in test [6], -2%.
Regarding `CN1CCN(C(CO)Cc2ccccc2)CC1` (stereo unspecified), the growth inhibition in test [1] is 3.85%; in test [2] it was -10.1%; in test [3] it was -9.5%; in test [4], -15.8%; in test [5], 8.8%; in test [6] it was -7.4%.
For `COc1cc2c(cc1OC)C(C#N)(C(c1ccccc1)c1ccccc1)N(C(=O)c1ccccc1)C=C2` (stereo unspecified), the growth inhibition in test [1] was 16.9%; in test [2] it was 3.45%; in test [3], 1.35%; in test [4], -1.15%; in test [5], -0.7%; in test [6], 30.9%.
As to `O=S(=O)([O-])c1ccc(N=Cc2ccccc2[O-])cc1.O=S(=O)([O-])c1ccc(N=Cc2ccccc2[O-])cc1.[Co+2]`, the growth inhibition in test [1] is 16.6%; in test [2], 2.25%; in test [3], -15.2%; in test [4], 23.4%; in test [5] it was 9.25%; in test [6], -9.65%.
As to `C[N+]1(C)C2CCC1CC(OC(=O)C(O)c1ccccc1)C2` (stereo unspecified), the growth inhibition in test [1] is -6.8%; in test [2], -54.4%; in test [3], -5.1%; in test [4], -4.85%; in test [5] it was -13.8%; in test [6], -4.8%.
As for `CCOC(=O)NC(CC)CO` (stereo unspecified), the growth inhibition in test [1] was -13.1%; in test [2] it was -22.9%; in test [3], -14%; in test [4], 16.1%; in test [5], 5.55%; in test [6] it was -6.9%.
Turning to `CCC1SC(N)=NC1c1ccccc1` (stereo unspecified), the growth inhibition was 22.2% in test [1]; 2.85% in test [2]; 31.9% in test [3]; 9.95% in test [4]; 14.1% in test [5]; 24.6% in test [6].
`CCOC(=O)NC1c2ccccc2Oc2ccccc21`: the growth inhibition is -4.5% in test [1]; -5.4% in test [2]; 4.95% in test [3]; -16.3% in test [4]; 11% in test [5]; 2.3% in test [6].
In the case of `CCCCC1SC2=NCCN2C1(O)c1ccc(Cl)cc1` (stereo unspecified), the growth inhibition in test [1] was 14.6%; in test [2], 3.55%; in test [3], 28.9%; in test [4], 18%; in test [5], 31.3%; in test [6], 26.5%.
For `O=C(c1ccccc1)C(C(c1ccccc1)N1CCOCC1)N1CCOCC1` (stereo unspecified), the growth inhibition in test [1] was -19.1%; in test [2] it was 2.2%; in test [3] it was -4.55%; in test [4], -9.45%; in test [5], -5.7%; in test [6], 0.65%.
Regarding `CSCC1CC(c2ccc(Cl)cc2)=NO1` (stereo unspecified), the growth inhibition was 27.8% in test [1]; 6.8% in test [2]; 1.05% in test [3]; -1.4% in test [4]; 0.45% in test [5]; 32.6% in test [6].
With `Cc1nc(N)[nH]c(=O)c1CCCN=Cc1ccc([N+](=O)[O-])cc1`, the growth inhibition in test [1] is 4.3%; in test [2], 6%; in test [3], 14.4%; in test [4], 7.7%; in test [5], 31.6%; in test [6], 29.9%.
On to `O=C(C=C(C(F)(F)F)C(F)(F)F)/C=C/c1ccccc1`, for which the growth inhibition was 99.5% (active) in test [1]; 99.7% (active) in test [2]; 99.5% (active) in test [3]; 99.5% (active) in test [4]; 99.3% (active) in test [5]; 99.4% (active) in test [6].
For `CCCCCCCCCCCCCCCCSS(=O)(=O)O`, the growth inhibition in test [1] is 8.5%; in test [2], 15.7%; in test [3], 15.8%; in test [4], -1.15%; in test [5] it was 0.15%; in test [6] it was 4.9%.
`CCCCCC(=O)O`: the growth inhibition in test [1] is -20.2%; in test [2], -7.1%; in test [3], -42.1%; in test [4], 26.9%; in test [5], -38.9%; in test [6] it was 16.8%.
Turning to `O=C1NC2OCC(O)C(O1)C2O` (stereo unspecified), the growth inhibition in test [1] was 3.85%; in test [2], 1%; in test [3], -13.3%; in test [4] it was 7.75%; in test [5], -2.25%; in test [6], 16.3%.
With `COc1ccc(CCN2C(=O)C(=O)N(c3ccc(Cl)c(Cl)c3)C2=O)cc1OC`, the growth inhibition in test [1] is 3.05%; in test [2] it was -0.25%; in test [3], 11.5%; in test [4], 14.3%; in test [5], -4.35%; in test [6] it was 13%.
As for `N#CC(N)=NC1CCC(C2CCC(O)CC2)CC1` (stereo unspecified), the growth inhibition in test [1] was 6.65%; in test [2], 2.4%; in test [3], -6.25%; in test [4], -1.3%; in test [5], 16.1%; in test [6] it was 10.7%.
In the case of `CC(=O)OCCc1ccc2c(c1)OCO2`, the growth inhibition in test [1] is -0.1%; in test [2] it was -11.8%; in test [3], 6.05%; in test [4] it was -30.9%; in test [5], -16.9%; in test [6] it was -6.15%.
Take `CC1(O)CCCCCCC1`: the growth inhibition in test [1] was 0.85%; in test [2], -3.6%; in test [3], 26.6%; in test [4], 0.7%; in test [5], 7.9%; in test [6], 7.8%.
For `CCCCCc1c(C)nc(N)[nH]c1=O`, the growth inhibition in test [1] is -3.95%; in test [2] it was 0.7%; in test [3], 1.2%; in test [4], -40%; in test [5], -15.4%; in test [6] it was -5.45%.
`CS(=O)(=O)OC[C@@H]1C2CCC(C2)[C@@H]1COS(C)(=O)=O`: the growth inhibition in test [1] was -8.45%; in test [2], -12.8%; in test [3], 1.5%; in test [4], -52.8%; in test [5] it was -3.5%; in test [6], -14.2%.
Consider `CC(=O)Nc1ccc(/C=N\N=C\c2ccc(NC(C)=O)cc2)cc1`, for which the growth inhibition in test [1] was 1.95%; in test [2] it was 13.7%; in test [3] it was 28.4%; in test [4], -4.6%; in test [5], 29.9%; in test [6], 28.6%.
`CC1CN1C(=O)Nc1cccc2c(NC(=O)N3CC3C)cccc12` (stereo unspecified): the growth inhibition was -21.9% in test [1]; -12.4% in test [2]; -8.85% in test [3]; -15.8% in test [4]; 22.4% in test [5]; -2.45% in test [6].
In the case of `CC(=O)Nc1ccc(S(=O)(=O)SC(F)(F)F)cc1`, the growth inhibition in test [1] was 0.8%; in test [2], 7.25%; in test [3] it was 17.4%; in test [4], 24.7%; in test [5], 8.85%; in test [6], 13.7%.
For the compound `COc1cc(C(=O)N(C)N(C)C)cc(OC)c1OC`, the growth inhibition in test [1] is 6.6%; in test [2] it was -9.6%; in test [3], 13.4%; in test [4], 10.9%; in test [5], -2.85%; in test [6], -5.6%.
As for `CCCCCC(=O)Cc1cc(OC)cc2c1C(=O)Oc1cc(O)c(C(=O)O)c(CC(=O)CCCCC)c1O2`, the growth inhibition in test [1] was 83% (active); in test [2] it was 86.5% (active); in test [3], 85.8% (active); in test [4], 79.4% (active); in test [5], 80.1% (active); in test [6], 78.1% (active).
As for `OC1CC2c3ccccc3C1c1cccc[n+]12` (stereo unspecified), the growth inhibition in test [1] is 16.2%; in test [2], -9.85%; in test [3], -4.1%; in test [4], -38.7%; in test [5] it was 4.65%; in test [6], 14.7%.
With `CC(=O)OCCOCNC(=S)NN`, the growth inhibition is -7.55% in test [1]; 7.8% in test [2]; 11.2% in test [3]; -16.3% in test [4]; -3.95% in test [5]; -4.8% in test [6].
On to `CC1=C(/C=C/C(O)CC(O)(C(F)(F)F)C(F)(F)F)C(C)(C)CCC1` (stereo unspecified), for which the growth inhibition was 38% in test [1]; 20.8% in test [2]; 18.9% in test [3]; 43.2% in test [4]; 17% in test [5]; 63.1% in test [6].
Regarding `COc1ccccc1C(OC)c1ccccc1C(=O)O` (stereo unspecified), the growth inhibition in test [1] was -10.9%; in test [2], -17.1%; in test [3], -1.4%; in test [4] it was -12.5%; in test [5] it was -4.7%; in test [6], -16.1%.
As for `Clc1ccccc1C=NCCN=Cc1ccccc1Cl`, the growth inhibition in test [1] is -1.75%; in test [2] it was -14.8%; in test [3], -3.5%; in test [4], 0.5%; in test [5], 3.4%; in test [6], 1.15%.
Take `c1ccc2c(c1)CCc1ccccc1N=N2`: the growth inhibition in test [1] was -8.1%; in test [2], -1.55%; in test [3], -17.1%; in test [4], -30.4%; in test [5], -1.4%; in test [6] it was 5.35%.
On to `CCN(CC)CCOC(=O)Nc1cc(C)cc(C)c1`, for which the growth inhibition was 24.6% in test [1]; -9.15% in test [2]; 27.5% in test [3]; 16.4% in test [4]; 31.9% in test [5]; 17.1% in test [6].
